Among the data in PubChem BioAssay AID1508600 (Functional Genomics Laboratory (NCATS/FGL), 2020) are z-score values, retold here.

Hit rate of the full screen: of about 53,000 sequences, about 3,700 (7%) were called active. This is one part of a sample in which actives are shown more often than they occur. Unmarked numbers belong to inactive results.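 How the source made its calls: active means gene knockdowns whose robust z-score for IL-1 alpha signal is at least 2 or at most -2, so actives lie on both sides; inactive means the rest.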

The experiment can be described thus: Components of the Cytosolic LPS Sensing Pathway: Gene Identification via Genome-wide siRNA Screen.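 Further: robust z of the log signal after scaling to non-targeting control siRNA wells of the plate.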 The settings on record: RAW264.7 macrophages, IL-1a HTRF, actives lie on both sides, screened at 100 nM (by protocol), cells primed 5 h with Pam3CSK4 first. Summed up: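 RAW264.7 mouse macrophages reverse-transfected with single siRNAs (100 nM final) for 48h, primed with Pam3CSK4 for 5 hours, then transfected with LipidA for 24 hour. Supernatant IL-1a read by HTRF; values normalized to negative-control median, log-transformed robust z-scores.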
(In general: In TR-FRET formats the signal depends on donor and acceptor labels being close together.)
Consider CCUGUAUGGAGUAAUGGAATT against Eif4ebp3, for which the z-score was 0.13.
With GGACAUGGCUUUAUAACCUTT against Dcdc5 the figure was 0.256; with GGUUUCCAGUUAUCUUAAUTT against Glipr1l2, 1.46; with GGAUGAAAAUCUCUGUCCUTT against Trpa1, 0.604.
Turning to GCCACGUAGACUGAUAUAGTT against Irf5, the z-score was -1.16.
As to GGUUUAACUGUAGCAUAAGTT against Pde12, the z-score was -0.0106.
On to GGUAGAAAUUUACCUCAUUTT against Dusp4, for which the z-score is -1.42.
As to GGAUUUUUGACUGUGAUUCTT against Pak1ip1, the z-score was -1.57.
For CGGCGGUUUAAUGAAAAUATT against Cbfa2t2, the z-score is -2.58 (active).
The same measure for GGAAGAAGCUGAGGAAAGCTT against Spata1: 0.15.
The same measure for “GCGAUUCUGUUGUUAGCUUTT against Rln1”: 0.134.
With GGAAAUACUCUCAUCAUCGTT against Olfr214 the figure was -1.17; with GGAAAGCUCUUUGUGUCGGTT against Gramd3, -0.476; with GGGAAAAAUGGACUAGCAUTT against Ahctf1, 0.888.
Turning to GGACCAAGCCACCAAAACUTT against Vmn1r78, the z-score was -2.28 (active).
The same measure for GGCCAUCAAGGUCUUUUCUTT against Washc1: -1.34.
For the sequence GGCCACAAACAGAAUUAUCTT against Mrpl2, the z-score was -0.219.
With GCUAGAGGAUGGCUGAGCUTT against Poll the figure was -0.581; with CCCUGUUAUUAUCUUGAUUTT against Arv1, -1.16.
With GGAGCUCAAGAACAGGAUGTT against Clec3b the figure was -0.0394; with GCGGGAGAGCUAUGAAACATT against Mrps21, -0.0502.
With GCUGAAGUUCGUACCCUACTT against Osbp2 the figure was -2.42 (active); with GGUACGAGAACAACUGACUTT against Acot3, 0.269.
On to CCUCUCCAGUGUCGACAUUTT against Olfr51, for which the z-score is 0.347.
On to GCCGUGGAUCGAAUAAUUCTT against Coq7, for which the z-score is -1.03.
Take GGACACAGAAUGUUCUUGGTT against Rps3: the z-score was 0.029.
As for GAAGAUGCCACGCUAAAAATT against Adam34, the z-score is 2.73 (active).
GGGAGAACCAGCACAACAUTT against Cavin2: the z-score is -1.8.
With CCCGUCCCAUCCAUUAUUUTT against Zfp787 the figure was -1.19; with GCUGGUACAAGGUGUUUGATT against Pqbp1, 0.825.
On to GGGCAAGGUGUAUUGUCAATT against D830050J10Rik, for which the z-score is -0.00921.
With GGAAUAUGUCACCAACAAGTT against Akap8l the figure was -0.896.
Regarding UUUGAACAGUCACUCCUCGTT against Ipcef1, the z-score was 2.18 (active).
With GCUGUACAGUCAAUACCUGTT against Abhd17a the figure was 1.2; with CCGAGAACAGUUGAAGAAGTT against Srbd1, 0.174; with GGAGAUCACCUACGACAUGTT against Lgals8, 0.446.
Consider GGACCGGUUUAUUUGGCGGTT against Mmp2, for which the z-score was 3.43 (active).
With GCCUCAGUUAUUUAAUGAATT against Mpp3 the figure was -0.414.
Turning to GGAAAGUUGUGAACUCUAATT against Olfr1157, the z-score is 0.583.
The same measure for “GCUGUCUCAAUCACCCUAATT against Olfr1427”: -1.23.
The same measure for CCUAUCUUCCUGAAUACAUTT against Aqp7: 2.71 (active); for CGUGGGCUCUGUUGACAUUTT against Olfr492: 0.869; for CGGUGCACAACGUACCAAUTT against Srxn1: -0.0189.
In the case of CCAAGUAUAGCUCACAUAATT against Slc17a4, the z-score was -1.7.
The same measure for CCCGUGGUCCUACAUUGUUTT against Cdon: 2.39 (active); for GGGAAACUCUGCAUGAGUATT against Tenm1: -0.137.
For GGCCUCUCAAAAUCUUCCUTT against Galnt11, the z-score is -1.46.
The same measure for GGAACAGUAUAUAAGUUCATT against Hcfc2: -0.593; for CCGAUGAUCAGAGAAACAGTT against Prkar2b: -1.25; for GCUCUCUCUCUUCUUACUGTT against Olfr1160: -2.16 (active).
With GGACUACCAUCGACCUUCATT against Nek2 the figure was 1.15; with CCGUUGGAGUCCAACCUAUTT against Ube2a, 2.2 (active).
The same measure for CCUCAUCAAUCAGCCUAUGTT against Olfr1178: -1.83.
Consider GGUCAACGUGUAUGUAUUUTT against Lrat, for which the z-score was -1.27.
The same measure for GUCUCUUUGCCCUGUGCUATT against Vmn1r239-ps: 0.0206.
As for GGAACAGCGGCUAACUUAUTT against Asic4, the z-score was 1.4.
With “GACCUUCGACACCGACAAATT against Rtl8c” the figure was 3.29 (active); with GGCCUAUCUGACCUACACCTT against Wnt8a, -0.271.
With GGUCAAGGCUGUCAAGUUGTT against Wdr45b the figure was -0.13; with GCUGAUGGACUCAAGAAAGTT against Zbed5, -0.805; with GCUAAGGCUUGGAAUGACATT against Maged1, -0.105.
The same measure for CCAAGAAAAGUCCAGAAGCTT against Rorb: 0.379.
Consider CCAGCAGCCUUCUAACUAUTT against Hnrnpa2b1, for which the z-score was 2.14 (active).
The same measure for CCACGAUAUUCCAGGUCUGTT against AF067063: -1.54.
The same measure for GGAUCUCGAGUCUCAUCUCTT against Ccdc166: 0.851; for CCCUAGACUUGAGAGUUUUTT against Eif2s1: 1.29.
In the case of GGUCCUUCGUAGUUGUGGUTT against Sp110, the z-score was 1.33.
Take GGAGCCAGAACCUGAAAUUTT against Ankrd1: the z-score is 2.86 (active).
With GGAGGAGAUGAUGAAUUUUTT against Etf1 the figure was 0.965.
